# Where a name gives a salt, the structure may show the parent alone. ± gives the standard deviation.
# System: Jurkat
# Test: cell count relative to DMSO control (fraction of control); higher = more cells (less growth inhibition)
# Conditions: 48 h
row,SMILES,cell count
1,COc1c(C)c2c(c(O)c1C/C=C(\C)CCC(=O)O)C(=O)OC2 [Mycophenolic Acid] (concentration: 2.5 µM),0.225 ± 0.05
2,C[N+]1(C)[C@@H]2CC[C@H]1C[C@@H](OC(=O)C(O)c1ccccc1)C2 (some centres not stated) [Homatropine Methylbromide] (concentration: 25 µM),0.565 ± 0.018
3,COc1ccc2[nH]c([S+]([O-])Cc3ncc(C)c(OC)c3C)nc2c1 (configuration not stated) [Omeprazole] (concentration: 25 µM),0.946 ± 0.083
4,CNCC[C@H](Oc1cccc2ccccc12)c1cccs1 [Duloxetine·HCl] (concentration: 25 µM),0.353 ± 0.073
5,CNCCCN1c2ccccc2CCc2ccccc21 [Desipramine·HCl] (concentration: 25 µM),0.721 ± 0.066
6,CCC1(C)CC(=O)NC1=O (configuration not stated) [Ethosuximide] (concentration: 25 µM),1.08 ± 0.074
7,COc1ccccc1OCC(O)CN1CCN(CC(=O)Nc2c(C)cccc2C)CC1 (configuration not stated) [Ranolazine·2HCl] (concentration: 25 µM),0.979 ± 0.084
8,CC1(C)O[C@@H]2C[C@H]3[C@@H]4C[C@H](F)C5=CC(=O)CC[C@]5(C)[C@H]4[C@@H](O)C[C@]3(C)[C@]2(C(=O)CO)O1 [Flurandrenolide] (concentration: 25 µM),0.638 ± 0.12
9,Cc1ccc(C(=O)c2cc(O)c(O)c([N+](=O)[O-])c2)cc1 [Tolcapone] (concentration: 25 µM),0.864 ± 0.15
10,NC(=O)OCC(COC(N)=O)c1ccccc1 [Felbamate] (concentration: 25 µM),0.755 ± 0.16
11,CN1CC2c3ccccc3Oc3ccc(Cl)cc3C2C1 (configuration not stated) [Asenapine Maleate] (concentration: 25 µM),0.935 ± 0.16
12,CCc1nn(CCCN2CCN(c3cccc(Cl)c3)CC2)c(=O)n1CCOc1ccccc1 [Nefazodone·HCl] (concentration: 25 µM),0.601 ± 0.02
13,Nc1ccn([C@@H]2O[C@H](CO)[C@@H](O)C2(F)F)c(=O)n1 [Gemcitabine·HCl] (concentration: 25 nM),0.427 ± 0.09
14,COC(=O)N[C@H](C(=O)N[C@@H](Cc1ccccc1)[C@@H](O)CN(Cc1ccc(-c2ccccn2)cc1)NC(=O)[C@@H](NC(=O)OC)C(C)(C)C)C(C)(C)C [Atazanavir] (concentration: 25 µM),0.658 ± 0.054
15,Brc1c(NC2=NCCN2)ccc2nccnc12 [Brimonidine] (concentration: 25 µM),0.9 ± 0.091
16,Cc1ncc([N+](=O)[O-])n1CCO [Metronidazole] (concentration: 25 µM),0.75 ± 0.047
17,COc1ccc2[nH]c([S@@+]([O-])Cc3ncc(C)c(OC)c3C)nc2c1 [Esomeprazole Potassium] (concentration: 25 µM),0.868 ± 0.081
18,C#C[C@]1(O)CC[C@H]2[C@@H]3CCC4=CC(=O)CC[C@@H]4[C@H]3C(=C)C[C@@]21CC [Etonogestrel] (concentration: 25 µM),0.557 ± 0.013
19,COc1ccc2cc(CCC(C)=O)ccc2c1 [Nabumetone] (concentration: 25 µM),0.888 ± 0.058
20,O=C1CN2Cc3c(ccc(Cl)c3Cl)N=C2N1 [Anagrelide] (concentration: 25 µM),0.696 ± 0.12
21,Cc1onc(-c2ccccc2Cl)c1C(=O)N[C@@H]1C(=O)N2[C@@H]1SC(C)(C)[C@@H]2C(=O)O [Cloxacillin·Na] (concentration: 25 µM),0.703 ± 0.056
22,CNS(=O)(=O)CCc1ccc2[nH]cc(C3CCN(C)CC3)c2c1 [Naratriptan·HCl] (concentration: 25 µM),0.951 ± 0.065
23,CC(C)(C)NC(=O)[C@@H]1CN(Cc2cccnc2)CCN1C[C@@H](O)C[C@@H](Cc1ccccc1)C(=O)N[C@H]1c2ccccc2C[C@H]1O [Indinavir] (concentration: 25 µM),0.539 ± 0.068
24,Cc1ccc(C)c(OCCCC(C)(C)C(=O)O)c1 [Gemfibrozil] (concentration: 25 µM),0.91 ± 0.048
25,C[C@]12CC[C@@H]3c4ccc(O)cc4CC[C@H]3[C@@H]1CC[C@@H]2O [Estradiol] (concentration: 25 µM),0.711 ± 0.1
26,CCNC(=O)CCC/C=C\C[C@@H]1[C@@H](/C=C/[C@@H](O)CCc2ccccc2)[C@H](O)C[C@@H]1O [Bimatoprost] (concentration: 25 µM),0.307 ± 0.091
27,NCCCC(N)(C(=O)O)C(F)F (configuration not stated) [Eflornithine·HCl] (concentration: 25 µM),0.985 ± 0.073

# Source: the supplement of paper PMC4709259
